Screening data (PubChem BioAssay)
Shown are actives, neighbours in structure and some others; about 19% of the full set was active somewhere.
Shiga toxin inh: blocks Shiga toxin action in Vero cells | Vero cells, Shiga toxin protein synthesis inhibition reporter | inhibition, % at 38.7 µM | hit rate 9.2% among 290,000; in the data active = inhibition mostly above about 28%, no sharp cut-off; inactive = mostly below about 43%
Pf growth 96h: P. falciparum growth inhibition at 96 hour, primary screen for plastid delayed-death inhibitors; P. falciparum luciferase reporter growth, 96 h; Potency, µM (doses to about 28.7 µM), hits mostly inhibitors; hit rate 6.9% among 320,000; AID 504834
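Two-generation exposure (96 h) targets delayed-death phenotype. Reporter parasites carrying integrated firefly luciferase, in red cells at 2% hematocrit and 0.05% parasitemia final, kept at 37 C, 5% CO2; luminescence loss indicates inhibition.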
Pf growth 48h: inhibits P. falciparum growth in the first generation, 48 h | P. falciparum luciferase growth in erythrocytes, 48 h | Potency, µM (top dose mostly 28.7 µM), hits mostly inhibitors | hit rate 5.9% among 310,000 | AID 504832
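Luminescence readout; reporter = integrated firefly luciferase in P. falciparum. RBC culture at 2% hematocrit, 0.1% parasitemia final, 37 C/5% CO2; decreased signal taken as growth inhibition.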
LASV entry inh: blocks Lassa virus binding to or entry into cells. AID 540256. Potency, µM (series often up to 37.9 µM), usual class: inhibitors. hit rate 1.2% among 300,000. Lassa virus pseudotype entry inhibition, cell reporter; calls by dose curve; tested in HEK293 cells; also: nearly all actives have a fitted effect of over 50% in size
MARV entry inh: blocks Marburg virus binding to or entry into cells | AID 540276 | hit rate 1.8% among 300,000 | Marburg virus pseudotyped entry inhibition, cell reporter | Potency, µM (series often up to 37.8 µM), hits mostly inhibitors; calls by dose curve; tested in HEK293 cells
CHX counter: counter-screen hit for Shiga toxin inhibitors, cycloheximide. cell reporter, cycloheximide protein synthesis inhibition counterscreen. max response, %. hit rate 12% among 300,000. AID 2314; in the data active = max response mostly above about 13%, no sharp cut-off; inactive = mostly below about 14%; also: read at 38.3 µM for the half of the compounds with a filed dose
Hits are given with their value; 0 = inactive; ? = inconclusive; - = no result given; + = active, no number; ! = repeats disagree; [ ] = remark or other dose. Unless noted, calls follow the shape of the dose curve; as a rule, active = well fitted inhibition curve with a large enough effect; inconclusive = small, poorly fitted or top-dose-only effect, or another doubt; inactive = no such curve, though single readings can be large or run the other way.

SMILES	Shiga toxin inh	Pf growth 96h	Pf growth 48h	LASV entry inh	MARV entry inh	CHX counter
CCOc1cc2[nH]c(=S)n(Cc3ccc(C(=O)NCC(OC)OC)cc3)c(=O)c2cc1OCC	0	?	?	0	0	0
CC(O)CNc1nc2c(c(=O)n(C)c(=O)n2C)n1C/C=C/c1ccccc1 (centres undefined)	0	0[5.75 µM]	0	?	0	0
Cc1ccc(N(CC2=NCCN2)c2cccc(O)c2)cc1	0	0	?	?	23µM	0
O=C(COCC(=O)N/N=C/c1ccccc1F)N/N=C/c1ccccc1F	0	9.28µM	0	?	?	0
Cc1onc(-c2ccccc2)c1C(=O)OCC(=O)Nc1ccc2c(c1)OCO2	0	?	?	0	0	0
CCOC(=O)c1ccc(NC(=O)NCc2c(C)nn(CC)c2C)cc1	0	0	?	0	0	0
CCCNC(=O)CCc1c(C)nc2nc(C)nn2c1C	0	?	0	0	0	0
O=C(Cc1ccccc1)NCC(=O)Nc1ccc(OC(F)(F)F)cc1	0	0	0	?	0	0
Cc1cc(C)n(-c2ccc(C(=O)OCC(=O)N(CC(C)C)C3CCS(=O)(=O)C3)cc2)n1 (centres undefined)	0	?	?	0	0	0
CCC(C)NC(=O)c1ccc(CSCc2ccc(Cl)cc2)o1 (centres undefined)	0	0	?	0	0	0
O=c1c2c3c(sc2nc2sc(C4CC4)nn12)CCCC3	0	0	0	?	0	33.2
CC1Cc2ccccc2N1C(=O)CCN1C(=O)C2C3C=CC(C3)C2C1=O (centres undefined)	0	0	0	0	0	0
Cc1ccccc1C(=O)N1[C@@H](C(C)C)COc2cc(Br)ccc2S1(=O)=O	-	-	-	-	9.95µM	-
COc1ccccc1-c1cc(C(=O)Nc2c(C)n(C)n(-c3ccccc3)c2=O)no1	0	-	0	0	0	0
C=CCn1c(CSc2nc3ccccc3s2)nnc1SCC(=O)NCc1cccnc1	0	0	?	0	?	0
O=C(Nc1ccc2nn(-c3ccc(F)cc3)nc2c1)c1cccnc1	0	0	?	?	?	0
Nc1nc(SCc2ccc(Br)cc2)n[nH]1	53	0	0	0	0	27
COc1ccc(-n2cc(C(=O)O)c(=O)cc2C)cc1	0	0	0	0	0	0
Cc1cc(C)c(C#N)c(SCC2COc3ccccc3O2)n1 (centres undefined)	0	0[5.75 µM]	0	0	0	21
COCCN(C(=O)CCSc1ccc(F)cc1)c1c(N)n(Cc2ccccc2)c(=O)[nH]c1=O	-	13µM	?	0	0	-
Nc1c(Cl)cc2c(c1Oc1ccccc1)C(=O)c1ccccc1C2=O	0	?	-	0	0	29
COc1ccccc1N1CCN(/N=C/c2cc(OC)c(OC)c(OC)c2)CC1	0	?	0	0	0	0
Cc1ccc(S(=O)(=O)Nc2cccc(C(=O)NCCCN3CCCC3=O)c2)cc1F	-	0	?	0	0	-
C/C(=N\Nc1ccccn1)c1ccc2c(c1)OCO2	71.7	0	0	0	?	44.1
CCCCCCCNC(=O)C1(CC2CC(c3cccc(Br)c3)=NO2)CCN(C(=O)OC(C)(C)C)CC1 (centres undefined)	0	4.7µM	?	-	-	15
SMILES	Shiga toxin inh	Pf growth 96h	Pf growth 48h	LASV entry inh	MARV entry inh	CHX counter
CN1C(=O)c2ccc(C(=O)Nc3ccc4c(c3)OCO4)cc2C1=O	0	0	0	-	-	24
Cc1ccc(S(=O)(=O)NC(=O)c2cc(C)n(-c3ccc(N(C)C)cc3)c2C)cc1	51	3.7µM	?	-	0	19
COc1cc(OC)c(OC)cc1CNCc1ccc2c(c1)OCO2	0	0	0	-	-	0
CCC(=O)Oc1ccc(C(=O)Nc2ccc3c(c2)C(=O)N(C2CCCCC2)C3=O)cc1	0	10.4µM	-	?	?	0
Cc1cc(/C=C(\C#N)C(=O)OCC#N)c(C)n1CC(C)C	59.5	?	0	?	0	28.1
CC(=O)Oc1c(Br)cc(N(C(C)=O)S(=O)(=O)c2ccccc2)c2ccccc12	-	?	3.3µM	-	-	0
Cc1cc(N2CCN(C)CC2)nc2ccc(NC(=S)N3CCN(c4ccccn4)CC3)cc12	0	9.3µM	0	0	?	0
COc1ccc(NS(=O)(=O)c2ccc(N3CCOCC3)c(NC(=O)c3ccccc3Cl)c2)cc1	0	0	10.4µM	1.64µM	?	0
COc1ccc(CNC(=O)CCc2nnc3n(CC(C)C)c(=O)c4ccccc4n23)cc1	-	-	-	-	0	-
Cn1ccnc1SCC(=O)Nc1ccc2ccccc2c1	48	0	0	?	?	42
O=C1c2ccccc2C(=O)C1c1ccc(Cl)cc1	0	?	?	0	0	27
COc1ccc(NC(=O)CCn2nc(-c3ccc(Cl)cc3)c3ccccc3c2=O)cc1	-	-	-	0	0	-
COc1ccc(-c2cc([C@H]3[C@H]4C=CC[C@@H](C)[C@@H]4C(=O)N3Cc3ccccc3)ccc2F)cc1OC	61.0	?	?	-	-	21.6
CCOc1ccc2nc(N3CCCC(C(=O)Nc4ccccc4CC)C3)sc2c1 (centres undefined)	-	-	-	-	0	-
CCC(=O)N(C)/C=C1\Sc2ccccc2C1=O	148.1	0	0	0	0	29.6
COCCNC(=O)C(c1ccncc1)N(Cc1ccccc1)C(=O)Cn1nnc2ccccc21 (centres undefined)	42	?	0	0	0	33
C=C1CCN(C(CC(C)C)C(=O)Nc2ccc(OC)cc2)S(=O)(=O)c2ccccc21 (centres undefined)	0	-	-	-	-	0
Cc1ccc(NC(=O)Cn2cnc3sc(C(=O)NCc4ccco4)c(C)c3c2=O)cc1Cl	0	0	-	0	0	0
C#CCCCON=C1C[C@@H](O)[C@H](O)[C@H]2[C@@H]3C(=O)N(C4CCCCC4)C(=O)[C@@H]3CC[C@@H]12	-	-	-	-	0	-
CC(C)NS(=O)(=O)c1ccc(NC(=O)Cc2ccsc2)cc1	0	0	0	-	-	0
COc1nccnc1NS(=O)(=O)c1ccc(NC(=O)c2ccccc2Br)cc1	0	?	0	0	0	0
Brc1ccc(/C=N/Nc2ncnc3c2cnn3Cc2ccccc2)cc1	0	0	?	0	0	0
COc1cc(Cl)c(C)cc1NC(=O)CN(C)Cc1cccc(OC)c1OC	0	0	?	-	-	0
Cn1c(O)c(C=NC2CCN(Cc3ccccc3)CC2)c(=O)n(C)c1=O	0	0	?	0	0	0
O=C(COC(=O)c1ccccc1C(=O)c1ccccc1)NCCc1ccccc1	0	?	0	0	0	0
SMILES	Shiga toxin inh	Pf growth 96h	Pf growth 48h	LASV entry inh	MARV entry inh	CHX counter
O=C(NCCCN1CCCC1)c1ccc(CSCc2cccc(Cl)c2)o1	0	?	-	0	?	0
CCS(=O)(=O)c1ccc2oc(Nc3cccc(OC)c3)nc2c1	0	0	0	?	?	20
COc1ccc(C(=S)Nc2ccc(N(C)C)cc2)cc1	78	-	0	?	?	37
CCCC(c1nnnn1CC(=O)OCC)N(Cc1cc2c(C)cc(C)cc2[nH]c1=O)C1CCCC1 (centres undefined)	0	-	13µM	0	0	0
[2H]c1c([2H])c([2H])c(-c2nc(N3CCCCCC3)sc2C(=O)c2ccccc2)c([2H])c1[2H]	0	4.15µM	?	0	?	0
O=C(/C=C/c1cccc([N+](=O)[O-])c1)NCCSCc1c(Cl)cccc1Cl	0	0	0	0	0	0
COc1ccc(-c2cnn3cc(-c4cccc(Cl)c4)cnc23)cc1	0	0	0	-	-	0
Cc1cc(C(C)(C)C)cc(C)c1CC1=NCCN1	0	?	?	?	7.9µM	0
COc1ccc(NS(=O)(=O)c2cc(NC(=O)/C=C/c3ccccc3OC)ccc2N2CCCCC2)cc1	0	1µM	1µM	0	0	0
CC(=O)N/N=C(\C)CC(=O)NC(C)(C)C	0	3.7µM	0	0	0	0
